IP6K1 inh = Primary qHTS assay for small molecule inhibitors of Inositol hexaphosphate kinase 1 (IP6K1) | IP6K1 kinase, ADP-Glo luminescence, 2 h; hits give low values | activity change, % (series mostly up to about 58 µM) | Inositol hexakisphosphate kinase 1 (Homo sapiens), Q92551 | 0.81% of 140,000 active; in the data active = activity change below about -25%; note: % is set by controls: 0 for no effect and ±100 for the full control effect
Target sequence (Q92551 whole entry, looked up): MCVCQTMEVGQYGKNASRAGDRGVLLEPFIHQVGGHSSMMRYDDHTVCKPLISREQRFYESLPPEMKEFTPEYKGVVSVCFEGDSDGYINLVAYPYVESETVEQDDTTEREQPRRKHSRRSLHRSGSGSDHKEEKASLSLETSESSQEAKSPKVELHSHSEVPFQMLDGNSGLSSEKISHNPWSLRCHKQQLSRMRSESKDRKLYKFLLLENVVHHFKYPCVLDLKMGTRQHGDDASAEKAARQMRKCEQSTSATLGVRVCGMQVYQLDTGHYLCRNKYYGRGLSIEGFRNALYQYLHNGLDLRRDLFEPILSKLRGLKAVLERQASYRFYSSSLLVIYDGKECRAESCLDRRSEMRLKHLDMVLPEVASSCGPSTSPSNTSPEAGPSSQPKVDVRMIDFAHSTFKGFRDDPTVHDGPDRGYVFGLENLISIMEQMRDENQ
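ADP-Glo luminescence measures ADP made by human IP6K1 during a 2 h RT reaction with ATP/IP6 (mix at 1.3 mM/130 uM); top library doses 57.5 and 19.1 uM final.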
HEK293 viab = GF-AFC viability counterscreen for inhibitors of alpha-synuclein gene (SNCA) expression. HEK-293-SNCA-luc viability, GF-AFC fluorescence, 24 h. Potency, µM (doses to about 57.1 µM), for the others: at the highest dose activity change, negative = cytotoxicity, hits mostly cytotoxic. 0.12% of 150,000 active. AID 1671193, 2021;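 note: potency is the fitted concentration of half-maximal effect; 0% = DMSO-treated cells and -100% = medium-only wells without cells; nearly all actives have a fitted effect of over 30% in size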
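HEK-293-SNCA-luc cells (1500/well) plated 24 h, then exposed 24 h to a dilution series; GF-AFC added 30 min at 37C, fluorescence 405/540 nm; normalised to medium-only and DMSO wells, Hill fit.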
KDM5B inhibitor = Primary screen for KDM5B Histone Demethylases FDH-coupled qHTS; Potency, µM (series often up to 57.7 µM), hits mostly inhibitors; KDM5B demethylase, FDH-coupled NADH fluorescence (FDH is formaldehyde dehydrogenase); 2.6% of 220,000 active; Lysine-specific demethylase 5B (Homo sapiens), Q9UGL1; note: potency is the fitted concentration of half-maximal effect; 0% is about no effect; nearly all actives have a fitted effect of over 70% in size
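Coupled FDH/NAD⁺ fluorescence readout. KDM5BΔAP 200 nM final; compound titration, 10 min RT preincubation; substrate mix 12.5 µM H3K4me3, 25 µM 2-OG, 50 µM Fe(II), 100 µM ascorbate, 0.25 mM NAD⁺, 0.25 U/mL FDH; ΔRFU over 30 min.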
SNCA expr inh = Primary qHTS assay for inhibitors of alpha-synuclein gene (SNCA) expression | HEK-293 SNCA-luciferase knock-in, luminescence, 24 h | Potency, µM (titrated, usually from 57.2 µM), for the others: at the highest dose activity change, negative = inhibition, actives largely listed as inhibitors | 0.17% of 140,000 active;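 note: potency is the fitted concentration of half-maximal effect; plate controls were DMSO cells for no effect and cell-free wells for full effect; nearly all actives have a fitted effect of over 45% in size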
Starred values were filed as active, the others as inactive; i = inactive; ? = inconclusive; / = not tested or not shown; ! = not confirmed by another sample; [ ] = remark or other dose. In the library only some 2.8% were active in any assay of this set; here they are far more common. Unless noted, calls come from the whole dose curve; as a rule, active = well fitted curve in the direction sought with a large enough effect; inconclusive = small, poorly fitted or top-dose-only effect, or another doubt; inactive = no such curve, though single readings can be large; an effect the other way counts as inactive or inconclusive.

SMILES	IP6K1 inh	HEK293 viab	KDM5B inhibitor	SNCA expr inh
COc1cccc([C@H]2CN(C(=O)c3ccc4cc[nH]c4c3)C[C@@H]2N)c1	-20.1	-17.6%	31.6µM*	5.2%
O=C1COCC2(CN1Cc1cccc(OC(F)(F)F)c1)CN(c1ccccn1)C2	3.9	0.6%[87.6 µM]	?	?
COc1cc(F)ccc1-c1cc2c(ccn2Cc2ccncc2)c(N2CCOCC2)n1	5.7	-0.1%[87.6 µM]	35.5µM*	-19.3%[87.6 µM]
COc1ccc2c(c1)CCN=C2C[C@H]1CN(C(=O)c2cccnc2)CC[C@H]1CC(=O)O	7.3	10.3%[87.6 µM]	31.6µM*	32.3%[87.6 µM]
Cc1cccc(CC(=O)N2CCCn3cc(-c4cccc(C#N)c4)nc32)c1	1.7	9.3%	?	16.1%
COc1ccc(CCc2nc3nccc(-c4ccc(OC)cc4)n3n2)cc1	-10.8	1.8%	25.1µM*	50.7%
CC(=O)Nc1ccc(NC(=O)Cn2ccn3nc4c(c3c2=O)CCCCC4)cc1	9.0	-20.4%	?	?
O=C1C(c2c(O)[nH]c3ccccc23)=Nc2ccccc21	-15.6	-10.7%[23.9 µM]	/	-23.2%
Cc1ccc(F)cc1-c1cccc(CCOc2cnc3c(ccn3CC(=O)O)c2)c1	-19.3	1.2%[87.6 µM]	35.5µM*	-20.6%[87.6 µM]
Cc1ccc(NS(=O)(=O)c2ccc3[nH]c4c(c3c2)CCCCCC4)cc1Cl	6.2	7.5%	?	-22.4%
COc1ccc(/C=C/c2ccc3c(c2)C(=O)N2CC[C@H](NC(=O)c4cnccn4)[C@H]2C(=O)N3)cc1	6.3	-2.9%	?	-7.3%
CCc1ccc(NC(=O)CN(c2cc(C)cc(C)c2)S(=O)(=O)c2c(C)[nH]c(=O)[nH]c2=O)cc1	-14.6	-5.9%	i[11.5 µM]	8.1%
COc1nccnc1NC1CCN(C(=O)c2c[nH]c3ccccc23)CC1	-2.7	-4.4%	?	-0.4%
Cn1ncc2c(C(=O)NCC(F)(F)F)cc(-c3cccc(F)c3)nc21	9.7	/	/	/
Cc1ccc(NC(=O)Nc2nnc(C(C)C)s2)cc1C	/	/	i	/
Cc1cc(C(=O)NC(c2ccc3c(c2)OCCCO3)C(C)C)c(C)s1 (centres undefined)	/	/	i	/
Cc1ccc(-c2ccc3nnc(CNC(=O)c4ccco4)n3n2)cc1C	-10.8	0.1%	22.4µM*	4.1%
CCOC(=O)C1c2c(OC)ccc3c2C(=CC(C)(C)CO3)CN1C1COC1 (centres undefined)	4.1	/	/	/
O=C(Nc1ccc2nnc(-c3ccc(C(=O)N4CCSCC4)cc3)n2c1)C1CCC1	-6.1	-1.9%	28.2µM*	3.8%
CCC1Oc2ccc(NC(=O)c3ccc(OC)c(OC)c3)cc2CN(Cc2ccc(Cl)cc2)C1=O (centres undefined)	-16.3	?	28.2µM*	?
CCOC(=O)[C@@H]1CN(C(=O)NC2CCCC2)[C@H]2c3ccccc3O[C@@H]12	14.5	/	/	/
CCCCCNC(=O)c1cccc(-c2ccc(OC)nn2)c1	26.0	/	/	/
CC(C)c1noc(-c2ccn3c(CNC(=O)c4ccco4)nnc3c2)n1	2.8	-20.1%	28.2µM*	-19.1%
Cc1noc(-c2cccn3c(CNC(=O)c4cccnc4)nnc23)n1	-5.0	5.2%	28.2µM*	1.0%
O=C1NCc2ccccc2CC12CCCN(Cc1cccc(Cl)c1)C2 (centres undefined)	-4.0	-13.4%	i	-3.6%
SMILES	IP6K1 inh	HEK293 viab	KDM5B inhibitor	SNCA expr inh
CCCCc1c(C)nc(Nc2nc(C)c3cc(OC)ccc3n2)[nH]c1=O	/	/	i	/
O=c1ncn(Cc2ccccc2)c2ccc(-c3ccccc3)nc12	2.7	-5.4%[87.6 µM]	35.5µM*	46.3%[87.6 µM]
CCOc1ccc(-c2cc3c(=O)n(CCNC(=O)c4ccoc4)ccn3n2)cc1	-5.0	-1.3%	22.4µM*	78.7%
CC1(C(=O)N2CCC(c3ccccc3)CC2)CCOCC1	-7.6	-5.1%[87.6 µM]	i	?
CN(CCO)c1ccc(-c2nc(CCCc3ccccc3)no2)cn1	-4.2	-5.7%	?	106.2%
COc1cccc(NC(=O)N2CC[C@@H](CC(=O)O)[C@@H](CC3=NCCc4cc(OC)c(OC)cc43)C2)c1	-3.4	1.3%	i	13.8%
CC(C)(C)c1ccc(-c2nc(C3CC(=O)N(c4ccc(F)cc4)C3)no2)cc1 (centres undefined)	-14.2	2.6%	i	36.9%
COc1cc(F)ccc1-c1nccc2c(=O)cc(N3CCOCC3)oc12	-16.2	-6.1%[87.6 µM]	35.5µM*	31.2%[87.6 µM]
Cn1ccc2c(C(=O)NCc3cccnc3)nc(-c3ccncc3)cc21	21.7	7.2%[87.6 µM]	i	36.9%[87.6 µM]
COc1ccccc1-c1ccc2c(n1)CN(Cc1ccccc1C)C(=O)CO2	5.1	-4.5%[87.6 µM]	?	-4.3%[87.6 µM]
Cc1ccccc1C(=O)N1CCCN(c2nnc3ccc(Cl)cn23)CC1	40.0	-4.8%	25.1µM*	2.3%
COc1ccccc1-c1nc(C(=O)N(C)C)n2ccccc12	-14.5	-2.5%[87.6 µM]	112µM*	109.8%[87.6 µM]
Cc1nc(-c2cccc(Cl)c2)n(Cc2nc(-c3ccc(OC(C)C)cc3)oc2C)c(=O)c1CCO	3.3	1.3%	11.2µM*	8.4%
O=C(NCCc1ccc(Cl)cc1)c1nc(-c2ccc(Cl)cc2Cl)c2ccccn12	-22.1	-0.5%	79.4µM*	-13.7%
COc1ccc(-c2noc([C@@H]3CCCN3C(=O)Cc3ccc(C)cc3)n2)cc1OC	0.0	?	31.6µM*	3.6%
COc1cccc([S+](=O)([O-])NC2CCN(c3ccc4nnc(C)n4n3)CC2)c1	-5.3	/	/	/
C=CCO[C@@H]1C[C@H]2C(=O)Nc3ccc(-c4ccc(OC)cc4)cc3C(=O)N2C1	-12.0	-8.7%[87.6 µM]	35.5µM*	-9.4%[87.6 µM]
O=C(Nc1ccccc1)N1C[C@@H]2C[C@H](C1)c1ccc(-c3cccc(C(F)(F)F)c3)c(=O)n1C2	11.3	0.1%	31.6µM*	10.2%
COc1cccc(-c2nc3cnccn3c2NCCC(=O)NC2CCCCCC2)c1	2.0	?	28.2µM*	18.5%
O=C(Nc1cc(F)ccc1Cl)c1cc2n(n1)CC(c1ccc(Br)cc1)OC2 (centres undefined)	-0.9	1.2%	25.1µM*	?
COCc1ccc2c(c1)c(OC(C)(C)C(=O)NCC1CCOCC1)nn2CCC(C)C	5.2	-6.2%[87.6 µM]	35.5µM*	-26.5%[87.6 µM]
C=CCN(CC=C)Cc1nnc2cc(-c3nc(-c4ccccc4)no3)ccn12	4.6	-6.2%	25.1µM*	65.4%
CN(C)c1nc2c(c(=O)[nH]c(=O)n2C)n1Cc1ccccc1Cl	/	/	i	/
CN(C)CCOc1cccc2c1c(NC(=O)c1ccn[nH]1)nn2-c1ccc(F)cc1	3.3	-12.0%	?	25.1%
CCc1noc(-c2cccn3c(CNC(=O)Cc4ccc(C)cc4)nnc23)n1	22.6	-15.4%	25.1µM*	2.9%
Cc1cccc(-n2nnnc2S(C)(=O)=O)c1	2.6	22.4µM*	?	?
